This passage reports Potency results from PubChem BioAssay AID504850 (National Center for Advancing Translational Sciences (NCATS), 2011).

The structures appear in SMILES notation. Among all 2,300 compounds or so, about 1,200 (52%) were called active. About 34% were inconclusive and are not listed. The call rests on the fitted dose curve; in most records, active means well fitted inhibition curve with a large enough effect; inconclusive means small, poorly fitted or top-dose-only effect, or effect the other way; inactive means no such curve, though single readings can be large or run the other way. The set was probably picked from earlier hits. This is one part of the list.
Potency means the concentration at half of the fitted maximal effect.

The assay in a line: Confirmation screen for delayed death inhibitors of the malarial parasite plastid, 48 hour incubation. Further: nearly all actives have a fitted effect of over 65% in size. Particulars: P. falciparum-infected erythrocytes, luciferase growth; series mostly up to 28.7 µM. A digest of the protocol:
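Single-generation (48 h, 37 C) exposure of integrated firefly luciferase-reporter P. falciparum in red cells, 0.1% parasitemia at 2% hematocrit, Albumax-supplemented RPMI. Falling luciferase signal marks parasite growth inhibition.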
Consider `O=S1(=O)C=C(Sc2nc3cc(Cl)ccc3o2)c2ccccc21`, for which the Potency was 11.2 µM (active).

Consider `CCn1c2ccccc2c2cc(Nc3cc(C)nc4ncnn34)ccc21`, for which the Potency was 0.251 µM (active).

With `Nc1cc[n+](CC(=O)c2ccc3c(c2)OCCO3)cc1`, the Potency was 7.08 µM (active).

Regarding `COCCN(C(=S)Nc1ccc(OC)c(Cl)c1)C1CCN(C(C)C)CC1`, the Potency was 14.1 µM (active).

Take `CCCC(=O)Nc1nnc(CC(=O)N2CCCC2)s1`: the Potency result is “inactive”.

`CCN1CCC(Nc2ccnc3cc(Cl)ccc23)CC1`: the Potency is 0.126 µM (active).

For the compound `O=C(c1ccsc1)N1CCCC(N2CCN(c3cccc(C(F)(F)F)c3)CC2)C1` (configuration not stated), the Potency was 14.1 µM (active).

As to `Fc1ccc(C2CC(c3ccco3)=NN2c2ccccc2)cc1` (configuration not stated), the Potency result is “inactive”.

Regarding `O=C(CCCN1C(=O)/C(=C\c2cccs2)SC1=S)Nc1ccc(O)cc1`, the Potency was 11.2 µM (active).

As for `CC1CCN(CCNC(=O)C2CCN(S(=O)(=O)c3cccc4nsnc34)CC2)CC1`, the Potency was 14.1 µM (active).

Consider `COc1ccc(-c2cc(C(=O)Nc3cc(C)n(Cc4ccc(Cl)cc4)n3)no2)cc1OC`, for which the Potency is 0.355 µM (active).

`CC(C)N=C(NS(=O)(=O)c1ccccc1)C(Cl)(Cl)Cl`: the Potency is 5.01 µM (active).

In the case of `CCCOc1cc(NCc2ccccc2)c2ncn(C(C)C)c2c1`, the Potency is 5.01 µM (active).

For the compound `Cn1cc([N+](=O)[O-])c(C(=O)Nc2nccs2)n1`, the Potency result is “inactive”.

As for `CC1(CCc2ccc3c(c2)OCO3)NCCc2c1[nH]c1ccccc21` (configuration not stated), the Potency is 8.91 µM (active).

Consider `CO[C@@H]1[C@@H](OC2OC(C)C(OC3CC(C)(O)C(OC(=O)CC(C)C)C(C)O3)C(N(C)C)C2O)[C@@H](CC=O)C[C@@H](C)C(=O)/C=C\C2O[C@H]2C[C@@H](C)OC(=O)C[C@H]1OC(C)=O` (some centres not stated), for which the Potency was 7.08 µM (active).

In the case of `Cc1cc(Sc2nnc(/N=C/N(C)C)s2)c2ccccc2n1`, the Potency was 10 µM (active).

Consider `CC(C)C1N=C(c2ccc3c(c2)OCO3)CC(c2ccccc2O)N1` (configuration not stated), for which the Potency was 12.6 µM (active).

In the case of `COc1cc(C2Oc3ccccc3C=C2[N+](=O)[O-])cc(OC)c1OC` (configuration not stated), the Potency was 14.1 µM (active).

Turning to `Cc1c(O)ccc(C(=O)CN2CCN(Cc3ccc4c(c3)OCO4)CC2)c1O`, the Potency was 14.1 µM (active).

As to `CCCCN1/C(=C/c2cccc[n+]2C)Sc2cc(NC(C)=O)ccc21`, the Potency was 3.16 µM (active).

Regarding `COC(=O)c1cn(C)c2ccc(S(=O)(=O)N3CCCC3)cc2c1=O`, the Potency entry is “inactive”.

Consider `Cc1cc2[nH]c(=O)c(=O)[nH]c2cc1S(=O)(=O)NC1CCCCC1C` (configuration not stated), for which the Potency entry is “inactive”.

For the compound `Clc1cccc(CN2CCc3c([nH]c4ccccc34)C2)c1`, the Potency was 12.6 µM (active).

`COc1cc2cc(CN(CCc3ccccc3C)C(=S)NCCCN3CCOCC3)c(=O)[nH]c2cc1OC`: the Potency is 7.94 µM (active).

On to `CCOC(=O)c1c(C)nc(C)c(C(=O)OCC)c1-c1ccc(Br)cc1`, for which the Potency was 12.6 µM (active).

In the case of `CC(=O)Nc1ccc(OCc2cccc3ccccc23)cc1`, the Potency was 12.6 µM (active).

With `COC(=O)C(NC(=O)c1ccccc1C)(Nc1ncc(S(=O)(=O)c2ccc([N+](=O)[O-])cc2)s1)C(F)(F)F` (configuration not stated), the Potency was 7.94 µM (active).

As for `CCOc1ccccc1CN1C(=O)NC(C)(c2ccccc2)C1=O` (configuration not stated), the Potency entry was “inactive”.

With `CSc1ccc(C2c3[nH]c4ccccc4c3CCN2C(=O)c2ccnn2C)cc1` (configuration not stated), the Potency was 7.08 µM (active).

In the case of `CC1CCCCC1NC(=O)/C(C#N)=C/C=C/c1ccccc1[N+](=O)[O-]` (configuration not stated), the Potency is 5.01 µM (active).

`O=C(CCl)Nc1ccc(S(=O)(=O)Nc2nccs2)cc1`: the Potency is 2.24 µM (active).

For `COc1cccc(NC(=O)CSc2ccc3nnc(CCNC(=O)c4ccccc4)n3n2)c1`, the Potency was 15.8 µM (active).

Turning to `CCOc1ccc(-c2c(C(=O)N/N=C/c3ccc(OC(C)C)cc3)nnn2-c2nonc2N)cc1`, the Potency is 15.8 µM (active).

`Cc1ccc(OCC(=O)Nn2cnnc2)c(Br)c1`: the Potency entry was “inactive”.

Consider `CN(CCC#N)C(=O)COC(=O)c1ccc2[nH]c3c(c2c1)CCCC3`, for which the Potency result was “inactive”.

Consider `COc1cc(/C=C2\CC(C(C)(C)C)C/C(=C\c3cc(OC)c(OC)c(OC)c3)C2=O)cc(OC)c1OC` (configuration not stated), for which the Potency is 5.01 µM (active).

Take `CCc1ccc(NC(=O)CN(c2cc(C)cc(C)c2)S(=O)(=O)c2c(C)[nH]c(=O)[nH]c2=O)cc1`: the Potency is 12.6 µM (active).

As for `Cc1cc(C)n(Cc2ccc(C(=O)N/N=C/c3ccc(-c4ccc([N+](=O)[O-])cc4)o3)o2)n1`, the Potency was 8.91 µM (active).

In the case of `CC(C)c1ccc(NC(=O)c2cc(S(=O)(=O)N3CCCC3)c[nH]2)cc1`, the Potency was 12.6 µM (active).

Turning to `CC(=O)N1CN(C2CCCC2)Cc2c1sc1c2CCCC1`, the Potency was 14.1 µM (active).

For `NC(=O)c1ccc(NC(=O)C#Cc2ccccc2)cc1`, the Potency was 5.01 µM (active).

On to `COc1ccc2[nH]cc(C(=O)CCl)c2c1`, for which the Potency was 12.6 µM (active).

Consider `CC(NC(=O)CCl)c1ccccc1Br` (configuration not stated), for which the Potency was 2.24 µM (active).

As for `Cc1ccc(-c2nn(C(C)(C)C)c3ncnc(N)c23)cc1`, the Potency is 5.62 µM (active).

On to `COc1ccc2cc3[n+](cc2c1OC)CCc1cc2c(cc1-3)OCO2`, for which the Potency was 1.12 µM (active).

Consider `Cc1cc(C)c(C(=O)/C=C/c2cccc3ccccc23)c(=O)[nH]1`, for which the Potency is 8.91 µM (active).

As to `OC(c1cc(C(F)(F)F)nc2c(C(F)(F)F)cccc12)C1CCCCN1` (configuration not stated), the Potency is 0.0447 µM (active).

For the compound `Cc1ccccc1C1=NC(C(F)(F)F)(C(F)(F)F)c2c(n(-c3ccc(F)cc3)c(=O)[nH]c2=O)N1`, the Potency is 10 µM (active).

In the case of `CCC1OC(=O)C[C@@H](O)[C@H](C)[C@@H](OC2OC(C)CC(N(C)C)C2O)[C@@H](CC=O)C[C@@H](C)C(=O)/C=C/[C@]2(C)OC2C1C` (some centres not stated), the Potency is 11.2 µM (active).

Consider `CCOc1ccccc1CNC(=O)c1cc2oc3ccccc3c2n1CC`, for which the Potency was 14.1 µM (active).

Turning to `CSc1ccc(/C=C/C(=O)c2ccc(NC(=O)C(C)C)cc2)cc1`, the Potency was 15.8 µM (active).

As to `O=C(NCCN1CCN(c2ccc([N+](=O)[O-])cc2)CC1)NCc1ccccc1`, the Potency is 12.6 µM (active).

In the case of `COCCN1CCCC(CNCc2cn(C)nc2-c2ccc(Oc3ccccc3)cc2)C1` (configuration not stated), the Potency is 7.94 µM (active).

As to `O=C(N[C@@H](Cc1ccccc1)C(=O)CCl)OCc1ccccc1`, the Potency entry was “inactive”.

Turning to `Cc1cc(OCC(=O)N2CCCC2)cc(C)c1Cl`, the Potency entry is “inactive”.

`COc1ccccc1-c1cc(C(=O)N/N=C/c2ccc(C)o2)c2ccccc2n1`: the Potency entry is “inactive”.

For `N#Cc1cc(Oc2cccc3cccnc23)c(-n2nnc3ccccc32)cc1C#N`, the Potency is 5.01 µM (active).

Regarding `CSc1ccccc1NC(=O)CN1CCN(S(=O)(=O)c2ccccc2[N+](=O)[O-])CC1`, the Potency is 14.1 µM (active).

As to `Cc1cc2c(c(=O)n1Cc1ccco1)C(c1cccnc1)C(C#N)=C(N)O2` (configuration not stated), the Potency entry was “inactive”.

Regarding `O=C(c1ccc(Br)cc1)C(CN1CCOCC1)c1ccccc1` (configuration not stated), the Potency is 7.08 µM (active).

`CCC1CCCCN1CCCNC(=O)Cn1c(=O)c2cccn2c2cccnc21` (configuration not stated): the Potency result is “inactive”.

On to `Cc1ccc(-c2nnc(N3CCOCC3)c3ccccc23)cc1S(=O)(=O)NCC1CCCO1` (configuration not stated), for which the Potency is 7.08 µM (active).

For the compound `CCN(CC)c1ccc(/C=N/Nc2nc3ccccc3[nH]2)cc1`, the Potency was 2.82 µM (active).

On to `C=CCNC(=O)c1onc(CSc2cccc3ccccc23)c1C(=O)O`, for which the Potency result is “inactive”.

As to `COc1ccc(NS(=O)(=O)c2ccc(N3CCOCC3)c(NC(=O)c3ccc(OC)cc3)c2)cc1`, the Potency is 11.2 µM (active).

In the case of `Cc1cc(C)n(CC(O)COc2ccccc2)n1` (configuration not stated), the Potency was 2 µM (active).

For the compound `CC(C)(C)NC(=O)[C@H]1CN(Cc2cccnc2)CCN1C[C@@H](O)C[C@@H](Cc1ccccc1)C(=O)N[C@H]1c2ccccc2C[C@H]1O`, the Potency was 7.94 µM (active).

Consider `CCOc1ccc(CCNC(=O)CCCn2nc(C)c3c(C)n(-c4ccccc4)nc3c2=O)cc1`, for which the Potency was 11.2 µM (active).

For the compound `CCOC(=O)N1C/C(=C\c2ccccc2)C(=O)/C(=C/c2ccccc2)C1`, the Potency was 6.31 µM (active).

For the compound `COC(=O)[C@@]1(Cc2ccc(F)cc2)[C@@H]2[C@@H](CC(=O)[C@H]2CC(=O)C(=O)N(C)C)CN1C(=O)c1ccccc1`, the Potency is 11.2 µM (active).

With `CC1(C)CC(=O)c2sc(NC(=O)CCS(=O)(=O)c3ccccc3)nc2C1`, the Potency entry is “inactive”.

Take `Cc1ccc(NC(=O)c2ccc(Nc3c([N+](=O)[O-])cc([N+](=O)[O-])cc3[N+](=O)[O-])cc2)cc1`: the Potency is 3.16 µM (active).

As to `Cc1c(O)ccc2c(CN(C)Cc3ccccc3)cc(=O)oc12`, the Potency is 14.1 µM (active).

For the compound `COc1ccc(-c2cc(C(=O)N/N=C/c3ccc4c(c3)OCO4)c3ccccc3n2)c(OC)c1`, the Potency is 7.94 µM (active).

With `COc1ccc(OC)c(-c2nc(C(=O)NC3CCN(Cc4ccccc4)CC3)cc3c2[nH]c2ccccc23)c1`, the Potency is 4.47 µM (active).

Turning to `CCOc1ccccc1NC(=O)c1cc(S(=O)(=O)NCc2ccco2)ccc1F`, the Potency is 12.6 µM (active).

In the case of `O=C(CCc1ccccc1)NNC(=O)c1ccccn1`, the Potency was 7.94 µM (active).

For `COCCn1c(SCC(=O)Nc2ncc(Cl)c(C)c2Cl)nc2ccccc21`, the Potency result is “inactive”.

As for `Cc1ccccc1-c1cc(C(=O)n2cccn2)c2cc(Cl)ccc2n1`, the Potency result was “inactive”.

Regarding `Cc1ccc(C(=O)N/C(=C\c2ccc(-c3ccc(Cl)cc3)o2)C(=O)NCCCN(C)C)cc1`, the Potency is 3.98 µM (active).

`Cc1ccc(C)c(N(CC(=O)Nc2cc(Cl)ccc2Oc2ccccc2)S(C)(=O)=O)c1`: the Potency is 11.2 µM (active).

In the case of `CCN(CC)S(=O)(=O)c1ccc(N2CCOCC2)c(NC(=O)C2CSC3(C)CCC(=O)N23)c1` (configuration not stated), the Potency was 14.1 µM (active).

On to `COc1ccc(-n2c(C)cc(C(=O)COC(=O)Cc3n[nH]c(=O)c4ccccc34)c2C)cc1`, for which the Potency is 5.62 µM (active).

Take `O=C(CNC(=O)c1cccc(S(=O)(=O)N2CCc3ccccc32)c1)Nc1ccc(F)c(F)c1F`: the Potency is 12.6 µM (active).

Take `CC(=O)Nc1ccc(Nc2nnc(-c3ccc(C)c(S(=O)(=O)NCC4CCCO4)c3)c3ccccc23)cc1` (configuration not stated): the Potency result was “inactive”.

Regarding `COc1ccc(CCNc2cc(C)nc3c(-c4ccc(Cl)cc4)c(C)nn23)cc1OC`, the Potency was 12.6 µM (active).
